# According to ChEMBL document CHEMBL3988442, “University of Dundee, Small-Polar-MMV Screening Library” (2021):
# Hit rate of the full screen: of about 48,000 compounds, about 13,000 (27%) showed an effect of 50% or more. This is one part of the list.
# System: Wolbachia pipientis
# Test: Anti-Wolbachia Cell-Based Screen
# Type: functional
# Design: scale not given: in the data most compounds retested in dose-response had high values
# Settings: 5 µM
row,Structure (SMILES),Percent Effect [%]
1,CC(=O)c1ccccc1-c1cc(C(=O)O)cc(S(=O)(=O)NC(C)C)c1,0.5422
2,COCc1noc(Cn2ncn3cccc3c2=O)n1,-2.273
3,CC(C)(C)c1cn(C2CCN(C(=O)c3cncnc3)CC2)nn1,8.941
4,CNC(=O)C1CCCN1c1nc(C)c2ccccc2n1 (centres undefined),9.069
5,O=C1O[C@@H]2CN(C3CCOCC3)C[C@@H]2N1CCc1cccc(Cl)c1,-15.11
6,Cc1nc(CN2CCOC(Cn3cncn3)C2)nc2ccccc12 (centres undefined),-10.51
7,CCNC(=O)[C@@H]1C[C@@H](NC(=O)c2ccc(C)s2)CN1Cc1ccccn1,112.7
8,CC[C@@]1(O)CCN(C(=O)c2ccc(CN3CCCCCC3)cc2)C[C@H]1O,-35.93
9,O=C(NC1CCN(CC2CC2)C1)c1ccc(C(=O)c2cc[nH]c2)cc1 (centres undefined),2.424
10,CCN(Cc1cc(Cl)ccc1OC)Cc1cc(C)nn1C,-10.03
11,Cc1ccccc1NS(=O)(=O)c1cc2c(c(C(=O)O)c1)OCCO2,-5.791
12,CCCOc1cccc(C(=O)N2CCCC(n3cncn3)C2)c1 (centres undefined),99.87
13,O=C(C1CCCc2[nH]ncc21)N1CCCC1 (centres undefined),-1.484
14,CN(C)S(=O)(=O)N1CCC2(CC1)CC(OCC1CC1)CO2 (centres undefined),-4.528
15,O=C1OCCN1CCNCC1(O)CCCN(CCC2CCCCC2)C1=O (centres undefined),3.585
16,O=C(O)C(F)(F)F.O=C(c1cnc2ccccc2c1)N1CCC2(CCN2c2ncccn2)C1 (centres undefined),69.16
17,CS(=O)(=O)NC[C@]12COC[C@H]1CN(C(=O)c1ncccn1)C2,4.055
18,Cc1nccc(CN2CCC(c3nnsc3S(C)(=O)=O)CC2)n1,2.937
19,CCc1ccc(S(=O)(=O)Nc2cn(C)cc(Br)c2=O)cc1,-15.07
20,CCN(CC)C(=O)c1ccc(Cl)c(NC(=O)c2csnn2)c1,102.3
21,CCn1ncnc1CN1CCC(CNC(=O)c2cccc(C)n2)C1 (centres undefined),95.93
22,COc1cc(F)ccc1-c1nc2c([nH]1)c(C1CC1)nn2C,1.853

row,Structure (SMILES),Percent Effect [%]
1,CCN1CCC(c2nc3ccc(NC4CCC4)cn3n2)CC1.O=C(O)C(F)(F)F,79.67
2,Cc1csc(C2CCCCN2C(=O)c2cn[nH]c2C)n1 (centres undefined),83.45
3,Brc1ccc(CNCc2nnc3n2CCC3)s1.Cl,7.308
4,CC(C)Oc1ccc(NCc2ccc([S+](C)[O-])cc2)c(F)c1 (centres undefined),7.808
5,c1cnnc(N2CCCC2CNCc2nc(-c3ccsc3)no2)c1 (centres undefined),0.4887
6,CSc1ncccc1C(=O)N(C)CCc1scnc1C,0.9599
7,Cc1c(C(=O)NC2CCCOC2)nnn1-c1ccc(Cl)cc1F (centres undefined),-27.09
8,CCS(=O)(=O)N1CC(=O)N(CCOc2ccccc2)CC(O)C1 (centres undefined),118.2
9,Cn1ccc(C(=O)N2CCC(Cc3cccc4ncccc34)CC2)n1,112
10,Cc1ccc(Oc2ncccc2C(=O)N(C)CC2OCCO2)c(C)c1,132.9
11,Cc1cccc(NS(=O)(=O)c2ccc(C#N)nc2)c1C#N,-1.647
12,O[C@@H]1Cc2ccccc2[C@@H]1Nc1ncccc1F,-3.78
13,CC(C)C(=O)NCCc1cc2nc(-c3ccncc3)ccn2n1,130.4
14,CC(C)n1cc(CN2CCCN(C(=O)c3nccnc3N)CC2)cn1,-14.33
15,O=C1NCCN1C1CCN(Cc2coc(-c3ccc(F)cc3)n2)CC1,91.35
16,Cn1cc(C(O)CNC(=O)c2sccc2OC(F)F)cn1 (centres undefined),-0.7442
17,CCO[C@@H]1CCN(C(=O)c2ccnnc2)[C@@H]1Cc1cnn(C)c1,-9.757
18,CN(C)CC(=O)N1CCC2(CC1)COCCN(Cc1ccncc1)C2,-9.31
19,CCCNC(=O)C(C)Oc1ccccc1 (centres undefined),7.787
20,COCc1nc(-c2ccc(S(=O)(=O)N3CCCC3)cc2)cs1,-8.912
21,COc1cc(C2(C(=O)NC3CCN(C4CC4)CC3)CC2)ccc1C,-9.965
22,COCCC1(C(=O)O)CCCN(c2cc(C)c3ccccc3n2)C1 (centres undefined),-9.375

row,Structure (SMILES),Percent Effect [%]
1,CCN(Cc1nc(COC)no1)Cc1ccccc1OCC(=O)O,10.36
2,CCCc1cc(CNc2cc(CCC)nc3ccnn23)on1,-13.04
3,COCC1CN(C(=O)Nc2cc(C(F)(F)F)ccc2F)CCO1 (centres undefined),-13.47
4,COc1ccccc1OC1CN(Cc2ccc(C(=O)O)cc2)C1,-24.62
5,COCC(C)NS(=O)(=O)c1ccc(Br)cn1 (centres undefined),-13.48
6,CC(C)CCn1cc(C(C(=O)O)N2CCC(c3ccncc3)CC2)cn1 (centres undefined),105.9
7,O=C(NCCc1cccnc1)NC1CCOC2(CCCCC2)C1 (centres undefined),-5.946
8,O=S(=O)(N1CCOCC1)N1CCc2sccc2C1,7.177
9,CCc1ccc(CCNc2ncnc3c2CCN(C(=O)C2CC2)C3)cc1,-23.9
10,C/C=C(\C)CN1CCC2(CCC(=O)N2OCc2ccccc2F)CC1,2.227
11,COc1ccc(C(=O)O)cc1-c1cccc(C(C)N(C)C)c1 (centres undefined),-0.7125
12,CCc1ccc(CN2C[C@@H]3OCCN(c4ccnc(N(C)C)n4)[C@@H]3C2)o1.O=C(O)C(F)(F)F,11.89
13,Cc1cc(N2CCCN(C(=O)Cc3csc(C)n3)CC2)ccn1,-22.63
14,Cc1nc(CN2C(=O)C[C@H]3[C@H]2CCN3C2CCOCC2)cs1.O=C(O)C(F)(F)F,-10.54
15,O=C(Cc1csc(N2CCNC2=O)n1)NC(c1ccccc1)C1CC1 (centres undefined),-8.956
16,O=C(COc1coc(CN2CCCCC2)cc1=O)Nc1ccc(Cl)cc1,-2.562
17,CNC(=O)CS(=O)(=O)Cc1ccc(OC)c(F)c1,-52.3
18,CCS(=O)(=O)N1Cc2cncn2CC(C(=O)NCC2CC2)C1 (centres undefined),119.2
19,O=C(Nc1cnc(C2CC2)nc1)N1CCC(CN2CCCC2)C1 (centres undefined),2.987
20,CN(C)CCCNC(=O)c1ccccc1NC(=O)c1ccccc1Cl,105.1
